The values below come from PubChem BioAssay (NCI).

The panel holds about 83,000 compounds, 20% with a hit somewhere; the sample as a whole holds those more often.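 Growth was measured after 48 h exposure to one concentration of compound in 96-well plates. Values under 10 count as active.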 Unmarked numbers belong to inactive results. Activity calls are given as the source filed them.

Test systems include SK-MEL-2 melanoma; EKVX NSCLC; SN12C renal; UO-31 renal; TK-10 renal; ACHN renal; CAKI-1 renal; A498 renal; CCRF-CEM leukemia; MOLT-4 leukemia; SR leukemia; RPMI-8226 leukemia; OVCAR-8 ovarian; OVCAR-5 ovarian; OVCAR-4 ovarian; SK-OV-3 ovarian; IGROV1 ovarian; OVCAR-3 ovarian; HS 578T breast; NCI/ADR-RES ovarian.
Holding throughout (experiment): NCI-60 one-dose screen, 48 h (100 = growth as untreated, 0 = no growth, -100 = all killed)
Holding throughout (details): 10 µM unless noted

Turning to `c1ccc(-c2oc(-c3ccccc3)c(CN3CCCCC3)c2CN2CCCCC2)cc1`, the growth is 48.4% in the test on SK-MEL-2 melanoma; 41% with EKVX NSCLC; 31.2% in the test on SN12C renal; 18.5% in the test on UO-31 renal; 42.2% in the test on TK-10 renal; 44.9% in the test with ACHN renal. Further, the growth is 38.1% with CAKI-1 renal; 17.5% in the test on A498 renal; 24.1% with CCRF-CEM leukemia; 15.2% in the test on MOLT-4 leukemia; -2.07% (active) with SR leukemia; -6.38% (active) with RPMI-8226 leukemia. In addition, the growth was 33% with OVCAR-8 ovarian; 50.3% in the test with OVCAR-5 ovarian; 11.9% with OVCAR-4 ovarian; 52.3% with SK-OV-3 ovarian; 44.7% in the test on IGROV1 ovarian; 23.4% in the test on OVCAR-3 ovarian. In addition, the growth in the test on HS 578T breast is 34.3%; in the test with NCI/ADR-RES ovarian it was 39.8%.
For the compound `Cc1[nH]c(C(=O)Nc2ccc(C(=O)N3CCN(c4cc5c(cc4F)c(=O)c(C(=O)O)cn5C4CC4)CC3)cc2OC(C)C)c(Cl)c1Cl`, the growth in the test with SK-MEL-2 melanoma is 105%; in the test on EKVX NSCLC, 80.5%; in the test with SN12C renal, 31.2%; with UO-31 renal, 56.2%; in the test with TK-10 renal, 82.7%; with ACHN renal, 67.9%. Besides, the growth in the test on CAKI-1 renal was 74.8%; in the test with A498 renal, 55.6%; with CCRF-CEM leukemia, 53%; in the test on MOLT-4 leukemia it was 93.3%; with SR leukemia, 45.9%; with RPMI-8226 leukemia it was 34.2%. The growth in the test on OVCAR-8 ovarian was 78.2%; with OVCAR-4 ovarian, 94.5%; in the test on SK-OV-3 ovarian it was 110%; in the test on IGROV1 ovarian, 49.5%; in the test on OVCAR-3 ovarian it was 85.8%; in the test on HS 578T breast, 87.2%. In the test on NCI/ADR-RES ovarian, the growth is 78.4%.
Regarding `Nc1ncnc2c1N=C(c1ccc(Br)cc1)CC(c1cccc(Nc3ccnc4cc(C(F)(F)F)ccc34)c1)N2` (centres undefined), the growth was 68.5% in the test on SK-MEL-2 melanoma; 44.4% in the test with EKVX NSCLC; 70.6% in the test with SN12C renal; 47.2% in the test on UO-31 renal; 102% in the test with TK-10 renal; 80% with ACHN renal. Further, the growth in the test with CAKI-1 renal is 56.2%; with A498 renal, 63%; in the test with CCRF-CEM leukemia it was 34.3%; in the test with MOLT-4 leukemia, 16.8%; with SR leukemia it was 22.1%; in the test with RPMI-8226 leukemia, 12.7%. The growth is 69.9% in the test with OVCAR-8 ovarian; 88.7% in the test with OVCAR-5 ovarian; 76.8% in the test on OVCAR-4 ovarian; 45.7% with SK-OV-3 ovarian; 65.7% with IGROV1 ovarian; 83.9% in the test on OVCAR-3 ovarian. The growth in the test on NCI/ADR-RES ovarian is 66.9%.
Consider `COc1cc(NS(=O)(=O)c2ccc(-c3cnc(C4CC4)o3)cc2)ccc1F`, for which the growth in the test with SK-MEL-2 melanoma is 54.2%; in the test with EKVX NSCLC it was 33%; in the test with SN12C renal it was 41.1%; in the test with UO-31 renal, 37.1%; with TK-10 renal, 43.8%; with ACHN renal, 37.3%. In addition, the growth in the test with CAKI-1 renal is 35.4%; with A498 renal, -6.34% (active); in the test with CCRF-CEM leukemia, 19.5%; in the test with MOLT-4 leukemia, 31.9%; in the test on SR leukemia, 19.6%; in the test on RPMI-8226 leukemia, 20.2%. For the same compound, the growth with OVCAR-8 ovarian was 28.6%; in the test with OVCAR-4 ovarian it was 38.6%; in the test with SK-OV-3 ovarian, 47.4%; in the test on IGROV1 ovarian, 24.6%; with OVCAR-3 ovarian, -15.4% (active); with HS 578T breast, 8.89% (active). For the same compound, the growth with NCI/ADR-RES ovarian was 15.3%.
As for `CCO/C=N/C1=C(C#N)C(c2ccc(Cl)cc2)c2sc3c(F)cccc3c2O1` (centres undefined), the growth in the test on SK-MEL-2 melanoma is 14.2%; in the test with EKVX NSCLC, 75.7%; in the test with SN12C renal it was 79.7%; with UO-31 renal it was 66%; with TK-10 renal it was 88.1%; with ACHN renal, 92.3%. Also, the growth in the test with CAKI-1 renal was 41.3%; in the test with A498 renal, 56.5%; in the test on CCRF-CEM leukemia, 38.1%; in the test on MOLT-4 leukemia, 71.5%; with SR leukemia it was 36.8%; in the test on RPMI-8226 leukemia, 54.2%. The growth in the test on OVCAR-8 ovarian is 77.8%; with OVCAR-5 ovarian, 89.2%; in the test with OVCAR-4 ovarian, 77.6%; in the test with SK-OV-3 ovarian, 81.9%; with IGROV1 ovarian, 60.7%; in the test with OVCAR-3 ovarian, 25.3%. Further, the growth is 55.6% in the test with HS 578T breast and 39.6% in the test with NCI/ADR-RES ovarian.
On to `COc1ccc(Nc2nnc(-c3ccc(OC)c(OC)c3)o2)cc1`, for which the growth in the test with SK-MEL-2 melanoma was 90.5%; in the test on EKVX NSCLC, 89.8%; with SN12C renal it was 97.8%; in the test with UO-31 renal, 55.3%; with TK-10 renal, 114%; in the test with ACHN renal, 82.8%. Besides, the growth with CAKI-1 renal is 89%; with A498 renal it was 94.8%; in the test on CCRF-CEM leukemia, 86.8%; in the test on MOLT-4 leukemia, 91.3%; in the test on SR leukemia it was 86.6%; in the test with RPMI-8226 leukemia it was 92.1%. Moreover, the growth in the test with OVCAR-8 ovarian is 90.9%; in the test with OVCAR-5 ovarian it was 100%; in the test on OVCAR-4 ovarian, 89.2%; in the test with SK-OV-3 ovarian, 98%; in the test with IGROV1 ovarian it was 78.7%; in the test with OVCAR-3 ovarian, 91.4%. The growth in the test on NCI/ADR-RES ovarian is 89.2%.
`Cc1cccc(/C=C2\CN(C(=O)OC(C)(C)C)C/C(=C\c3cccc(C)c3)C2=O)c1`: the growth in the test with SK-MEL-2 melanoma is 95.3%; in the test on EKVX NSCLC, 93.4%; in the test on SN12C renal it was 95.4%; in the test on UO-31 renal, 69%; in the test on TK-10 renal, 96.1%; with ACHN renal it was 84%. The growth with CAKI-1 renal is 73.5%; in the test with A498 renal, 93.9%; in the test with CCRF-CEM leukemia, 8.66% (active); with MOLT-4 leukemia, 51.8%; in the test on SR leukemia it was 6.54% (active); in the test with RPMI-8226 leukemia it was -7.31% (active). Further, the growth was 85.4% with OVCAR-8 ovarian; 109% in the test on OVCAR-5 ovarian; 89.2% in the test with OVCAR-4 ovarian; 93.3% with SK-OV-3 ovarian; 90.4% with IGROV1 ovarian; 97.5% in the test with OVCAR-3 ovarian. Further, in the test on NCI/ADR-RES ovarian, the growth is 88%.
As for `Cc1cc(N2CCN(CCNc3ccnc4cc(Cl)ccc34)CC2)nc(N2CCOCC2)n1`, the growth in the test on SK-MEL-2 melanoma was 83.8%; in the test on EKVX NSCLC it was 65.4%; in the test with SN12C renal it was 73%; with UO-31 renal it was 43.7%; with TK-10 renal it was 84.9%; with ACHN renal, 77.3%. In addition, the growth was 57.9% in the test with CAKI-1 renal; 45.2% in the test on A498 renal; 75.5% with CCRF-CEM leukemia; 47.6% in the test with MOLT-4 leukemia; 3.62% (active) with SR leukemia; 35.3% in the test on RPMI-8226 leukemia. In addition, the growth with OVCAR-8 ovarian is 74.1%; in the test on OVCAR-5 ovarian, 92.9%; with OVCAR-4 ovarian, 53.8%; in the test with SK-OV-3 ovarian it was 85.2%; in the test on IGROV1 ovarian, 66%; in the test on OVCAR-3 ovarian, 73.1%. Besides, in the test with NCI/ADR-RES ovarian, the growth is 66.1%.
